# About 83,000 compounds went through this panel and 20% of them were active in at least one assay; those are over-represented in the sample as a whole.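 Assay: single dose, 48 h. Readout: percent growth (0 = no net growth; negative = cell death). Active: <10.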 A number with no mark means an inactive call. The source made the active and inactive calls.
# System: HL-60(TB) leukemia
# Assay: NCI-60 one-dose screen, 48 h (100 = growth as untreated, 0 = no growth, -100 = all killed)
# Conditions: 10 µM unless noted
row,Structure (SMILES),growth
1,O=c1ccn(C2CC(O)C(O)C(CO)O2)c(=O)[nH]1 (stereo not given),90.4%
2,CCCCCC(=O)c1ccc(OCCCN2CCN(C(=O)OCC)CC2)cc1,72.4%
3,CCOc1cc(/C=C/C(=O)C(C(=O)/C=C/c2ccc(OC(=O)CNc3nc4ccccc4[nH]3)c(OCC)c2)C(=O)CNc2nc3ccccc3[nH]2)ccc1OC(=O)CNc1nc2ccccc2[nH]1,-44.4% (active)
4,CC(=O)O[C@@H]1C[C@]2(C(C)C)O[C@@]1(C)[C@@H]1CCC(C)=C1[C@@H]2OC(=O)/C=C/c1ccccc1,78.8%
5,COc1cccc(-c2nc3sccn3c2-c2ccnc(NCCCNS(=O)(=O)c3cccc(Cl)c3)c2)c1,-9.87% (active)
6,CCCCCCCCCCCC(c1ccccc1)N(C)C (stereo not given),104%
7,COc1cc(/C=C2\C(=O)N(c3c(Cl)cccc3Cl)c3ccccc32)cc(OC)c1O,-6.44% (active)
8,CC/C=C\CCC/C=C1/C(=O)C=C[C@@H]1C/C=C\CCCC(=O)OC,-9.11% (active)
9,CC1(C)OC2=C(CC1Br)C(=O)C(=O)c1ccccc12 (stereo not given),-8.14% (active)
10,O=C(Cc1ccccc1)Nc1cccc(N=Cc2ccccc2O)c1,100%
11,CCSc1nnc(NC(=O)Cc2ccc(Cl)cc2)s1,96.8%
12,CCN(C(=O)c1cc2ncccc2[nH]1)[C@H]1CCC[C@@H](NCc2cccc(F)c2)C1,130%
13,CN1CCN(Cc2ccc(NC(=O)c3cncc(C#Cc4cnc(N)c5ccncc45)c3)cc2C(F)(F)F)CC1,-9.61% (active)
14,CCC(C)N(CCNc1cc(OC)cc2cccnc12)CC(C)C (stereo not given),73.9%
15,O=[N+]([O-])c1cc(Cl)c2[nH]c3c(Cl)cc([N+](=O)[O-])cc3c2c1,-28.5% (active)
16,COc1cccc(-c2nn(-c3ccccc3)cc2-c2ccnc(NCCCNC(=O)c3ccccc3)c2)c1,23.8%
17,Nc1c(Cl)cc([N+](=O)[O-])cc1Br,101%
18,Cc1ccc(/C=C/C(=O)C(=O)/C=C/c2ccc(C)cc2)cc1,93.3%
19,O=C(CN1C(=O)/C(=C/c2ccco2)SC1=S)NCCc1c[nH]c2ccc(F)cc12,95.9%
20,CCCCOc1cc(C(=O)NCCN(CC)CC)c2ccccc2n1,96.7%

row,Structure (SMILES),growth
1,C=C1CC/C=C(\C)C(=O)C[C@@H]2[C@@H]1CC2(C)C,105%
2,Cc1c(O)c(=O)ccn1-c1nc2ccccc2s1,98.3%
3,O=C(/C=C/c1ccccn1)c1ccccc1,1.48% (active)
4,O=C(Nc1cnn2ccc(N3CCC[C@@H]3c3cc(F)ccc3F)nc12)N1CC[C@H](O)C1,126%
5,CNC(=O)c1cc(Oc2ccc(NC(=O)Nc3ccc(Cl)c(OC(F)(F)F)c3)c(F)c2)ccn1,28.9%
6,C/C(=C\c1csc(C)n1)[C@@H]1C[C@@H]2O[C@]2(C)CCC[C@H](C)[C@H](O)[C@@H](C)C(=O)C(C)(C)[C@@H](O)CC(=O)N1,0.771% (active)
7,O=C(N/N=C/C=C/c1ccc([N+](=O)[O-])o1)c1cc2ccccc2cc1O,3.51% (active)
8,O=S(=O)(NCCCNc1nccc(-c2c(-c3cccc(O)c3)nc3occn23)n1)c1ccc(Br)cc1,69.7%
9,Clc1cc(Cl)cc(N2N=C(c3cccc(Nc4ccncc4)c3)CC2c2ccccc2)c1 (stereo not given),4.62% (active)
10,COc1cc(C2C(C#N)=C(N)Oc3cc4c(cc32)OCO4)cc2c1OCO2 (stereo not given),-43% (active)
11,c1ccc(-c2cn(-c3ccccc3)c(-c3ccccc3)n2)cc1,40.3%
12,C=CC(=O)Nc1cc(Nc2nccc(-c3cn(C)c4ccccc34)n2)c(OC)cc1N(C)CCN(C)C,-65.8% (active)
13,COC(=O)c1c(-c2ccccc2)csc1NC(=O)c1c(-c2ccccc2)noc1C,28.3%
14,CSc1nc(-c2cc3ccccc3o2)cc(-c2ccc(Cl)cc2)c1C#N,126%
15,Cc1ccc(Nc2oc(-c3ccccc3)nc2[P+](c2ccccc2)(c2ccccc2)c2ccccc2)cc1,-32.5% (active)
16,c1cncc(-c2csc(-c3c[nH]c4ccccc34)n2)c1,91.9%
17,Cc1c(CN)cc(-c2ccc(Cl)cc2)n1-c1ccccc1,86.9%
18,C=C1CC2(OC1=O)C(=O)N(CCCN1C(=O)C3(CC(=C)C(=O)O3)c3ccccc31)c1ccccc12 (stereo not given),-26.5% (active)
19,Cn1ccnc1C(=O)/C=C/c1ccc(C(=O)Nc2c(F)c(F)c(F)c(F)c2F)cc1,-22.4% (active)
20,CNCCNc1nc2ccccc2c2c(=O)c3cccc(C)c3sc12,-39.8% (active)
